# Data reported in article PMC7862700, “An all-to-all approach to the identification of sequence-specific readers for epigenetic DNA modifications on cytosine”.
# Columns and labels:
# Assay in all cases: DAPPL (digital affinity profiling via proximity ligation, sequencing); 10 mM Tris-HCl pH 7.5, 50 mM NaCl, 1 mM DTT, 4% glycerol, room temperature, 30 min; GST-TFs on glutathione beads, 16-mer random dsDNA library, 0.1% formaldehyde crosslink after washing; high values mean tight binding
# FEV = target: T1, FEV (Homo sapiens, UniProt Q99581 1-238); conditions: protein: recombinant; tags: N-terminal GST; dsDNA, one strand shown
# T1 sequence: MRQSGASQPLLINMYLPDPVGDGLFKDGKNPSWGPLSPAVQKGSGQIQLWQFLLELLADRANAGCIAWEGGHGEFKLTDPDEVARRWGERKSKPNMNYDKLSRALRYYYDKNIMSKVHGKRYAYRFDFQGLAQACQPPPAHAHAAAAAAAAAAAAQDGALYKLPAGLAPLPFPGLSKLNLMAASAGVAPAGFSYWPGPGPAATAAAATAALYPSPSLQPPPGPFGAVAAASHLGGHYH
# How it was run: (§1)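 Pools of DNA-barcoded human transcription factors, expressed in yeast as GST fusions on glutathione beads and combined with a tag-only sample, were incubated with 200 nmole of a 16-mer random double-stranded DNA library. Incubation took 30 min at room temperature in Tris/NaCl/DTT/glycerol buffer and was followed by washing, 0.1% formaldehyde crosslinking, proximity ligation (BsaI/T4 ligase, 1 h, 37 °C), PCR amplification and sequencing on an Illumina NextSeq500. Binding signal is the ratio of a hexamer's read frequency for a factor to its frequency for the tag-only sample.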
# ETV5 = ETV5 (Homo sapiens, UniProt P41161 1-510); conditions: protein: recombinant; tags: N-terminal GST; dsDNA, one strand shown
# Chain of ETV5 (P41161 whole entry): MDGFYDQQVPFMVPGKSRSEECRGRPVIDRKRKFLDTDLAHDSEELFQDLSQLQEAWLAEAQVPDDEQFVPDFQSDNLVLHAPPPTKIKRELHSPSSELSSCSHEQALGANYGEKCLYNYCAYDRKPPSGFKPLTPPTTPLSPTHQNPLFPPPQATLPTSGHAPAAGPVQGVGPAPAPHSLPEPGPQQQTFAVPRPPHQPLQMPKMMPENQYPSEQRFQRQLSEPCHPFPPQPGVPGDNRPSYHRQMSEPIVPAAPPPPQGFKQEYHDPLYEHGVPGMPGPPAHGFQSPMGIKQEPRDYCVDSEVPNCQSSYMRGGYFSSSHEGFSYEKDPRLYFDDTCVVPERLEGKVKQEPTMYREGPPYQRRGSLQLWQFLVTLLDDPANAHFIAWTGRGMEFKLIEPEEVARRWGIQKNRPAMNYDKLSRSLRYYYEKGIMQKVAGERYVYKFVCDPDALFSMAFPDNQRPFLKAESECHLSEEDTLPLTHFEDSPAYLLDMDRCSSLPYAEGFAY
# How it was run: as §1
# HSF1 = HSF1 (Homo sapiens, UniProt Q00613 1-529); conditions: protein: recombinant; tags: N-terminal GST; chain copies: 3; dsDNA, one strand shown
# Chain of HSF1 (Q00613 whole entry): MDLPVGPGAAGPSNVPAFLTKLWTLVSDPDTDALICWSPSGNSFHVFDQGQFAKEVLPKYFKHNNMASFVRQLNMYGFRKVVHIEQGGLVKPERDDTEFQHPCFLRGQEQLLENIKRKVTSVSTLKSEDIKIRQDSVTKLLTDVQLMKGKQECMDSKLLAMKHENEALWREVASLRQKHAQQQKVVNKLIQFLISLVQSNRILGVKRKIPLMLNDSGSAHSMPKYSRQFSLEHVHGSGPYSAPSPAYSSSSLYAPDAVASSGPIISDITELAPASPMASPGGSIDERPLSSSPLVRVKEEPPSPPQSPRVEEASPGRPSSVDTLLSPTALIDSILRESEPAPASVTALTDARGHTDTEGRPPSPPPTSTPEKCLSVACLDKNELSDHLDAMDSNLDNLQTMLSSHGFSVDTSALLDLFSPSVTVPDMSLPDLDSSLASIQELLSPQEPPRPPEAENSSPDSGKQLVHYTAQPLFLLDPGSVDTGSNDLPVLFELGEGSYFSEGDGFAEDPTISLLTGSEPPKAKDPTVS
# How it was run: as §1
# SPIC = target: T2, SPIC (Homo sapiens, UniProt Q8N5J4 1-248); conditions: protein: recombinant; tags: N-terminal GST; dsDNA, one strand shown
# T2 sequence: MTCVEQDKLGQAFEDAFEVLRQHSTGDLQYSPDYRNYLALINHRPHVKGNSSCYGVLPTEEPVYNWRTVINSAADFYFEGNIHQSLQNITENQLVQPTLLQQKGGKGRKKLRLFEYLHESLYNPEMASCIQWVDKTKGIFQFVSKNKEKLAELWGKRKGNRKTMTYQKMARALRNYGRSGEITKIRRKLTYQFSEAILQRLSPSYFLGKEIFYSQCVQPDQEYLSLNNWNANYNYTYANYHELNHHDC
# How it was run: as §1
# ELF4 = ELF4 (Homo sapiens, UniProt Q99607 1-663); conditions: protein: recombinant; tags: N-terminal GST; dsDNA, one strand shown
# Chain of ELF4 (Q99607 whole entry): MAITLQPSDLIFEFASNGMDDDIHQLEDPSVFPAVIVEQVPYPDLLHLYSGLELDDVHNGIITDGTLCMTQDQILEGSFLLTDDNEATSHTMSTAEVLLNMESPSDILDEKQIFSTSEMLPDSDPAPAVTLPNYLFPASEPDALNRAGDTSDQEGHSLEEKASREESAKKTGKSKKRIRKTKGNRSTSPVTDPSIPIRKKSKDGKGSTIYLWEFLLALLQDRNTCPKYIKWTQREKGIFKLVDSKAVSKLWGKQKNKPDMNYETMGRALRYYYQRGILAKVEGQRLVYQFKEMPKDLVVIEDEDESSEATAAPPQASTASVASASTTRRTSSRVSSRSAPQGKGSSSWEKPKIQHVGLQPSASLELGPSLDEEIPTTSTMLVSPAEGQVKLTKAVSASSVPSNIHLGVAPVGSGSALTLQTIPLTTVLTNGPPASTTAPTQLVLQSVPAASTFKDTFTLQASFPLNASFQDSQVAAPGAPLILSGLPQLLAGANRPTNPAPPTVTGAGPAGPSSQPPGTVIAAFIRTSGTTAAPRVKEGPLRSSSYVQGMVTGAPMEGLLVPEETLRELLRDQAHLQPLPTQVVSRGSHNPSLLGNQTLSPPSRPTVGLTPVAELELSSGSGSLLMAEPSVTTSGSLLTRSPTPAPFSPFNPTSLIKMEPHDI
# How it was run: as §1
# ELK4 = target: T3, ELK4 (Homo sapiens, UniProt P28324-2 1-405); conditions: protein: recombinant; tags: N-terminal GST; dsDNA, one strand shown
# T3 sequence: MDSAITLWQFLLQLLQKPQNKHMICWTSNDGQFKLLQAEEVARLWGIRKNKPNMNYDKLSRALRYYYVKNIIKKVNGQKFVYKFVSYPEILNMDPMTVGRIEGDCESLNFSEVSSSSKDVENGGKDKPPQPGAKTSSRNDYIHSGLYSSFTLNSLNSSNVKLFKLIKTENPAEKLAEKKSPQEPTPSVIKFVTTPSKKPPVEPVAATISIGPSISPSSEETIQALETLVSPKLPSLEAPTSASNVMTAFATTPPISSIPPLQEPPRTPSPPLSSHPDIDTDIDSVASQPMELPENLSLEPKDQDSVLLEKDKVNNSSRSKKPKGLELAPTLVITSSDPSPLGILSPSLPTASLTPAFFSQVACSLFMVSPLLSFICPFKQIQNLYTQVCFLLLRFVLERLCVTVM
# How it was run: as §1
# ETV2 = target: T4, ETV2 (Homo sapiens, UniProt O00321 1-342); conditions: protein: recombinant; tags: N-terminal GST; dsDNA, one strand shown
# T4 sequence: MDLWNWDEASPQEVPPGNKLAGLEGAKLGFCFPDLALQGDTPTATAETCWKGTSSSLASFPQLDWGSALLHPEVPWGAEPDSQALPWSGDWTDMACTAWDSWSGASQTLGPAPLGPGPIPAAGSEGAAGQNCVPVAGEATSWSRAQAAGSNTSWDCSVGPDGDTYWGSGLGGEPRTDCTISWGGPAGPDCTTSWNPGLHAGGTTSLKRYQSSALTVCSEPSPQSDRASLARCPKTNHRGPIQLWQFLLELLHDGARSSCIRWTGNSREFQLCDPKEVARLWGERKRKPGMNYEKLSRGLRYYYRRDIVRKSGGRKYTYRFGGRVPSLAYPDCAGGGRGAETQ
# How it was run: as §1
# ELF3 = target: T5, ELF3 (Homo sapiens, UniProt P78545 1-371); conditions: protein: recombinant; tags: N-terminal GST; dsDNA, one strand shown
# T5 sequence: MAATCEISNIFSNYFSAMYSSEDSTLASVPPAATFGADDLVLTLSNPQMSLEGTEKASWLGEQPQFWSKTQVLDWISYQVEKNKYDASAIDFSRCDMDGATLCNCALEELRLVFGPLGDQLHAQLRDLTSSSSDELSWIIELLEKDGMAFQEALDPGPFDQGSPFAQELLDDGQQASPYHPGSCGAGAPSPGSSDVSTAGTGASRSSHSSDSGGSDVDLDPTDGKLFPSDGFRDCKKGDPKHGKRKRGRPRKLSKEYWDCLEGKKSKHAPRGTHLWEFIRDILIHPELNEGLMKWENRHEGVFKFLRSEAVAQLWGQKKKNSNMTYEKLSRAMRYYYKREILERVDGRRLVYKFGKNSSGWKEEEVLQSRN
# How it was run: as §1
# CRX = CRX (Homo sapiens, UniProt O43186 1-299); conditions: protein: recombinant; tags: N-terminal GST; dsDNA, one strand shown
# Chain of CRX (O43186 whole entry): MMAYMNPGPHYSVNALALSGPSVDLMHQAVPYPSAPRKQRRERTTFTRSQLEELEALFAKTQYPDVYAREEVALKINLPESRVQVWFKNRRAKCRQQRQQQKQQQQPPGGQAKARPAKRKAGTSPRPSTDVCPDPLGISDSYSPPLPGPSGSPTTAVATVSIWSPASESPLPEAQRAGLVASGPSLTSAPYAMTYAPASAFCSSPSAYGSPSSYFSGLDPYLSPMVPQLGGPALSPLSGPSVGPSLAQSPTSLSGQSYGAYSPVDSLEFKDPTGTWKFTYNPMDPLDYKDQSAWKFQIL
# How it was run: as §1
# ETV1 = ETV1 (Homo sapiens, UniProt P50549 1-477); conditions: protein: recombinant; tags: N-terminal GST; dsDNA, one strand shown
# Chain of ETV1 (P50549 whole entry): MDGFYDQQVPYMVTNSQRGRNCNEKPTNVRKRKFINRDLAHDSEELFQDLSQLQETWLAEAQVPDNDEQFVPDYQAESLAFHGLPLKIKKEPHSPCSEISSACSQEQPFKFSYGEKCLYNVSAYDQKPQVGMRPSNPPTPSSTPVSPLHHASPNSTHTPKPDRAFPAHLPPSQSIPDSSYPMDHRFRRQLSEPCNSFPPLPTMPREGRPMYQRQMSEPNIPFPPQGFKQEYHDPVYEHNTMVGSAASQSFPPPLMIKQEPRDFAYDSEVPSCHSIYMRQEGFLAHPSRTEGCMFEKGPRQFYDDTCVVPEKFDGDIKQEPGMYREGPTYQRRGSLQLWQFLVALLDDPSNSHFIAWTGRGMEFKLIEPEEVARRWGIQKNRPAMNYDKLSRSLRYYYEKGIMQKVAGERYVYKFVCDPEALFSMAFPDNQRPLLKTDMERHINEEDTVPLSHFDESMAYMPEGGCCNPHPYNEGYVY
# How it was run: as §1
# ERF = target: T6, ERF (Homo sapiens, UniProt P50548 1-548); conditions: protein: recombinant; tags: N-terminal GST; dsDNA, one strand shown
# T6 sequence: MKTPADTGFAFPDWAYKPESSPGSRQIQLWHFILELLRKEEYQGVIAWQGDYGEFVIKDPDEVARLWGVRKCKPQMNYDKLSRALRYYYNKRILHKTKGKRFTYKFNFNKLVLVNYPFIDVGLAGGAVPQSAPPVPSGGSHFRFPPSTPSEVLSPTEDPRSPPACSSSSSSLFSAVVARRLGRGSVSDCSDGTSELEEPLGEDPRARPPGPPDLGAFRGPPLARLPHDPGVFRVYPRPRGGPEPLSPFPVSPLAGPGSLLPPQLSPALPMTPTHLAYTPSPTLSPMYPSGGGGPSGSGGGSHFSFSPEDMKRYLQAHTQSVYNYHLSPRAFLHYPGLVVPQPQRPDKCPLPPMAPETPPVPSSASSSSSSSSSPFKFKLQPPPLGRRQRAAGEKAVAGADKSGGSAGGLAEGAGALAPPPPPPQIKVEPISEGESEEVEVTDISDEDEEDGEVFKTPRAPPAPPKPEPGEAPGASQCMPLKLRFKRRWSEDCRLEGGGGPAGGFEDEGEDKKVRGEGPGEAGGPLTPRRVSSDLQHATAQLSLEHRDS
# How it was run: as §1
# ETV3L = target: T7, ETV3L (Homo sapiens, UniProt Q6ZN32 1-361); conditions: protein: recombinant; tags: N-terminal GST; dsDNA, one strand shown
# T7 sequence: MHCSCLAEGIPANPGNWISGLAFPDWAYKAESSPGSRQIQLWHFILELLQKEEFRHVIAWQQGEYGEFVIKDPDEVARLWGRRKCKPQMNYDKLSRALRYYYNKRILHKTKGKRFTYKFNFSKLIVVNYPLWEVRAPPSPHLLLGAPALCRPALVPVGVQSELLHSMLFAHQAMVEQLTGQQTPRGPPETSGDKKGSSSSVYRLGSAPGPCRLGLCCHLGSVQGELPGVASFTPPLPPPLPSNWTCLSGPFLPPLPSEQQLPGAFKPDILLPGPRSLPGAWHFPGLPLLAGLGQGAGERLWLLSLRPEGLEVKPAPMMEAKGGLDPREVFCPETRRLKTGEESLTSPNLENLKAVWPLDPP
# How it was run: as §1
# ETS2 = target: T8, ETS2 (Homo sapiens, UniProt P15036 1-469); conditions: protein: recombinant; tags: N-terminal GST; dsDNA, one strand shown
# T8 sequence: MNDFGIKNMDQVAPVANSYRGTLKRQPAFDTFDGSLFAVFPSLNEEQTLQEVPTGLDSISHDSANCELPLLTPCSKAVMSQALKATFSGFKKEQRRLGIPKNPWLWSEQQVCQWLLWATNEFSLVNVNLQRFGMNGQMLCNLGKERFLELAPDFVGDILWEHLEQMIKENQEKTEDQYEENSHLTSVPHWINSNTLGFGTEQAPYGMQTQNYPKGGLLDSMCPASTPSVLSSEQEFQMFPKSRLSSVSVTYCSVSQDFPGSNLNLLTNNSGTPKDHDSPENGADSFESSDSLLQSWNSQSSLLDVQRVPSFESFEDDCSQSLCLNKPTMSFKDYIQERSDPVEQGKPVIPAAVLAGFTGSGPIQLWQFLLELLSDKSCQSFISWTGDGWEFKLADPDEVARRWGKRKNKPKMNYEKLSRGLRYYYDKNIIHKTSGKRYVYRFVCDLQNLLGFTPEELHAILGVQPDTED
# How it was run: as §1
# SPDEF = target: T9, SPDEF (Homo sapiens, UniProt O95238 1-335); conditions: protein: recombinant; tags: N-terminal GST; dsDNA, one strand shown
# T9 sequence: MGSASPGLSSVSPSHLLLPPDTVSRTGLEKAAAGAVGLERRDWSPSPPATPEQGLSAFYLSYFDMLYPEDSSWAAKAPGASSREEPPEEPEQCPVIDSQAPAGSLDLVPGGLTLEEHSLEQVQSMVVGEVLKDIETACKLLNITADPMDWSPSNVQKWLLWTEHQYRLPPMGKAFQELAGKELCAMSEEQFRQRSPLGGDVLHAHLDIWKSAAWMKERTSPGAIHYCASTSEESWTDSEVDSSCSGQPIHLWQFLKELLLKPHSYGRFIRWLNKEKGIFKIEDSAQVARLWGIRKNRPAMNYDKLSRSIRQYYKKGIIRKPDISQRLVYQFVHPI
# How it was run: as §1
# ETV7 = target: T10, ETV7 (Homo sapiens, UniProt Q9Y603 1-341); conditions: protein: recombinant; tags: N-terminal GST; dsDNA, one strand shown
# T10 sequence: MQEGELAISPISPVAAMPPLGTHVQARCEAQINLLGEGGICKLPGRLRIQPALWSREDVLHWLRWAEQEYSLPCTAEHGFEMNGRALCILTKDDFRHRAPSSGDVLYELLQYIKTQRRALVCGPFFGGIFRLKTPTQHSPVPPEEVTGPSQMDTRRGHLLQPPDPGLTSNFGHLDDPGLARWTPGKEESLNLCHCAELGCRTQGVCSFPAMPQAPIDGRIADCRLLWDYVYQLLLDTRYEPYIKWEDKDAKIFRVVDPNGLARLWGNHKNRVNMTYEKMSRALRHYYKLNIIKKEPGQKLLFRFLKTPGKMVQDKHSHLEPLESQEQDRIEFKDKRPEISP
# How it was run: as §1
# ELF5 = target: T11, ELF5 (Homo sapiens, UniProt Q9UKW6-2 1-255); conditions: protein: recombinant; tags: N-terminal GST; dsDNA, one strand shown
# T11 sequence: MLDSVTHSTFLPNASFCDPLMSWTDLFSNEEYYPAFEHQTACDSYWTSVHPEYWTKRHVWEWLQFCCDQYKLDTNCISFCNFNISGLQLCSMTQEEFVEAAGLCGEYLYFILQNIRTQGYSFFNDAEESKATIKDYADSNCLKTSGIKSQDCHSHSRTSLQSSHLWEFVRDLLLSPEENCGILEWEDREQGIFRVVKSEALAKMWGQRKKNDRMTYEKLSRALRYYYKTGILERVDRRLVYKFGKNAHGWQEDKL
# How it was run: as §1
# ETV3 = target: T12, ETV3 (Homo sapiens, UniProt P41162-2 1-143); conditions: protein: recombinant; tags: N-terminal GST; dsDNA, one strand shown
# T12 sequence: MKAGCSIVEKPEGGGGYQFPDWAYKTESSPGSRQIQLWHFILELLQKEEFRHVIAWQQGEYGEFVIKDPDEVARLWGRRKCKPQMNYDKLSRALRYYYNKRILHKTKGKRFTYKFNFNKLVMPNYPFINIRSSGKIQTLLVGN
# How it was run: as §1
# ETV6 = ETV6 (Homo sapiens, UniProt P41212 1-452); conditions: protein: recombinant; tags: N-terminal GST; dsDNA, one strand shown
# Chain of ETV6 (P41212 whole entry): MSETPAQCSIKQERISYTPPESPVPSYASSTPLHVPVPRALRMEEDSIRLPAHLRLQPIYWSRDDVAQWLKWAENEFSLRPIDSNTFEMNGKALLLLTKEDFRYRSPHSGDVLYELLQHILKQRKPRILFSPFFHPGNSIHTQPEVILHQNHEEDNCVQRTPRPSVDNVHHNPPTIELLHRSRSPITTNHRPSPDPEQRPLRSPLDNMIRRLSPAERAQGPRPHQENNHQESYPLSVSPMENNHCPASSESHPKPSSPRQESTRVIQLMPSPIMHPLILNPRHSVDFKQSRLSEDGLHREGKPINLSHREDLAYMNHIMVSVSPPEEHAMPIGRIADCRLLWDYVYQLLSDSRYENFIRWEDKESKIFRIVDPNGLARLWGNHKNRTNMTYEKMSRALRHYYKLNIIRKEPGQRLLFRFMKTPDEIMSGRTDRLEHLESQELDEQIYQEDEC
# How it was run: as §1
sequence,measurement,setting,value
GTGCTT,binding signal,FEV,"1.25 fold enrichment (6-mer frequency, TF over GST control)"
same,binding signal,ETV5,"1.19 fold enrichment (6-mer frequency, TF over GST control)"
same,binding signal,HSF1,"1.05 fold enrichment (6-mer frequency, TF over GST control)"
same,binding signal,SPIC,"1.46 fold enrichment (6-mer frequency, TF over GST control)"
same,binding signal,ELF4,"1.27 fold enrichment (6-mer frequency, TF over GST control)"
same,binding signal,ELK4,"1.1 fold enrichment (6-mer frequency, TF over GST control)"
same,binding signal,ETV2,"1.41 fold enrichment (6-mer frequency, TF over GST control)"
same,binding signal,ELF3,"1.14 fold enrichment (6-mer frequency, TF over GST control)"
same,binding signal,CRX,"1.14 fold enrichment (6-mer frequency, TF over GST control)"
same,binding signal,ETV1,"1.16 fold enrichment (6-mer frequency, TF over GST control)"
same,binding signal,ERF,"1.26 fold enrichment (6-mer frequency, TF over GST control)"
same,binding signal,ETV3L,"1.14 fold enrichment (6-mer frequency, TF over GST control)"
same,binding signal,ETS2,"1.25 fold enrichment (6-mer frequency, TF over GST control)"
same,binding signal,SPDEF,"1.37 fold enrichment (6-mer frequency, TF over GST control)"
same,binding signal,ETV7,"1.3 fold enrichment (6-mer frequency, TF over GST control)"
same,binding signal,ELF5,"1.41 fold enrichment (6-mer frequency, TF over GST control)"
same,binding signal,ETV3,"1.3 fold enrichment (6-mer frequency, TF over GST control)"
same,binding signal,ETV6,"1.37 fold enrichment (6-mer frequency, TF over GST control)"
